From the OligoGym collection

Each sequence was assayed against CREB5 (assay: pooled miR-30 sensor sort-seq; sequence = guide strand). Conditions: shRNA.
Note: reference of the scale not given here.

Row | Sequence | sensor-assay potency score (higher = more potent)
1 | TTAAGTATAGCTTAGCTGCTGC | -0.267
2 | TTAACAGGCAACAACCACCAGA | -0.508
3 | TAGAACATTGTATTTGAACTGA | -0.137
4 | TTATGTGTTAACAACAACTGTT | -0.0254

The sequences below were run against CREG1 in the same assay as above. Conditions: shRNA.

Row | Sequence | sensor-assay potency score (higher = more potent)
5 | TTTGTGGATCAAATCCATGTTT | -0.755
6 | ATATTGGTTATATTCAACTTAG | -1.21
7 | TCCAATAACAGGTCAACTCTAT | -0.715
8 | TGGTCCACCAAAGTAGTCCAGG | -1.37
9 | TTGTGGATCAAATCCATGTTTC | -1.13
10 | TTTCTTGCAGAAGTTGGTCTGT | 0.391
11 | TCACCTTGGTCACAGTTCCTGA | -0.428
12 | TTCTTGCAGAAGTTGGTCTGTG | -0.659
13 | TTCACCTTGGTCACAGTTCCTG | -0.406
14 | TAGAAATAGGGCACGCCGCTGC | -0.314
15 | TTTGCAATATCCATTTCTGTTT | -1.42

What follows are sequences tested against CRIPAK in the same assay as above. Conditions: shRNA.

Row | Sequence | sensor-assay potency score (higher = more potent)
16 | ACCATGAGTAGAATGTACGGTA | -1.4
17 | TTAAAAAGCCACCATGAGTAGA | -1.01
18 | TCCACATGGGCACATGAGCAGG | -2.25
19 | TACGGTAACAGCGTCTGACTCG | -0.0922
20 | ACCTACAGAACCACCATGCCAG | -1.69
21 | TAGAATGTACGGTAACAGCGTC | -0.204
22 | TACAGAACCACCATGCCAGGGC | 0.653
23 | AACAGCGTCTGACTCGGCCGGC | -0.602
24 | ATGTACGGTAACAGCGTCTGAC | -0.866
25 | TATAAAAGGGATCCTTGACATA | -1.08
26 | TCGACATGTGTGAGCAGGCGGG | -1.62
27 | TAACAGCGTCTGACTCGGCCGG | -0.738

What follows are sequences tested against CROT in the same assay as above. Conditions: shRNA.

Row | Sequence | sensor-assay potency score (higher = more potent)
28 | TTTCATAGCAACAACCAGGGTG | 0.143
29 | TTCATAGCAACAACCAGGGTGT | 0.163
30 | TAGAGGAGTATTTCCAACTTTA | -0.214
31 | TTTTCTTATATTCTTCTTGATT | -1.35
32 | TGATGGTATACGAACATCCAGA | -1.05
33 | TAGCATTCGGAATTGATTCATA | -0.712
34 | TTCAAGTGAAGGAACAGGCAGT | 0.589
35 | TTCTAATTGAGTCCCTTCCTTT | -0.88
36 | TATACCAGTAAACTACTCTGAA | 0.286
37 | TATATCTCGTACCTTCTCTGAA | -0.557
38 | TTGTCTGAGAAGCTCTGGCGGG | -0.935
39 | TTGTAACATCTTTTGCTGCCGC | -0.495
